Shown are actives, neighbours in structure and some others; about 2.1% of the full set was active somewhere.
aSyn yeast inh: qHTS of alpha-syn Inhibitors; Yeast expressing alpha-synuclein, growth rescue, BacTiter-Glo, 24 h; Potency, µM (series often up to 46.1 µM), for inactives: at the top dose growth rescue (activation), actives largely listed as activators; hit rate 0.14% among 370,000; AID 652106, 2013; note: % of control where 0% means no effect; nearly all actives have a fitted effect of over 65% in size
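Readout is rescue of growth in alpha-synuclein-expressing yeast, so inhibitors of toxicity appear as activators. Growth after 24 hr at 30 deg C in galactose medium is quantified by luminescence.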
FUS suppressor: qHTS for Suppressors of FUS Proteinopathy: Primary screen using FUS-linked yeast assay | S. cerevisiae FUS-expressing, growth rescue, OD600, 24 h | Potency, µM (top dose mostly 76.6 µM), actives largely listed as activators | hit rate 0.24% among 390,000 | AID 1347120, 2019;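 note: plate controls were DMSO vehicle for no effect and reference control for full effect; nearly all actives have a fitted effect of over 55% in size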
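Cultures pregrown in 2.5% raffinose medium are shifted to minimal medium containing 2% galactose to express toxic FUS. Compounds are tested at several concentrations. After 24hr at 30C, growth is quantified at 600 nm absorbance.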
TDP43 rescue: qHTS of TDP-43 Inhibitors. hit rate 1.8% among 410,000. TDP-43 expressing yeast growth rescue, BacTiter-Glo, 24 h. Potency, µM (doses to about 46.1 µM), inactives show at the highest dose growth rescue (activation), most hits filed as activators; note: % of control where 0% means no effect; nearly all actives have a fitted effect of over 50% in size
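Readout is BacTiter-Glo luminescence of cell growth, so inhibitors register as activators. TDP-43-expressing yeast at OD600=0.02 in galactose medium, after raffinose pregrowth to mid-log, were incubated with compound for 24 hr at 30 deg C.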
Abeta rescue: qHTS for compounds that reverse cellular toxicity of Amyloid beta (A-beta) peptide in yeast: Primary Screen | Potency, µM (top dose mostly 46.1 µM), most hits filed as activators | AID 1347071, 2019 | yeast expressing A-beta42, growth rescue, OD600, 48 h; response scale: 0% DMSO, 100% iron-clioquinol control | hit rate 0.063% among 410,000; note: nearly all actives have a fitted effect of over 55% in size
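Yeast A-beta toxicity model in growth medium with pinned compounds, 48 h at 30 C; growth read as absorbance at 600 nm. Normalized to FeCl3/clioquinol equimolar mix (positive) and DMSO (negative).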
Starred values were filed as active, the others as inactive; i = inactive; u = inconclusive; x = no result given; [ ] = another dose, or the depositor's remark. Calls come from the whole dose curve; as a rule, active = well fitted curve in the direction sought with a large enough effect; inconclusive = small, poorly fitted or top-dose-only effect, or another doubt; inactive = no such curve, though single readings can be large; an effect the other way counts as inactive or inconclusive. Potency is the fitted concentration of half-maximal effect.

SMILES	aSyn yeast inh	FUS suppressor	TDP43 rescue	Abeta rescue
CCn1c(/C=C2/C(=O)N(C)c3ccccc32)nc2ccccc2c1=O	19%	i	14µM*	i
O=C(Nc1ccc(Nc2ccccc2)cc1)C(Cl)(Cl)Cl	1%	x	35µM*	i
Cc1cccc(-n2cnc3cc(C(=O)NCc4ccccc4Cl)ccc32)c1	x	u	x	i
CN=C(Nc1cccc(Cl)c1)SC1CC(=O)N(c2ccc(OC)cc2)C1=O (stereo not drawn)	u	i	29%[9.22 µM]	8.9µM*
COC(=O)CC(=O)CSc1nc2c(cc1C#N)CCC2	1%	i	-4%	i
COc1ccc(OC)c(-c2cc(C(=O)N3CCc4ccccc4C3)no2)c1	22%	i	9%	i
CC(C)(C)C(=O)N1CCN(c2nc3c(F)cccc3s2)CC1	x	i	u	i
Cc1scc(-c2n[nH]c(=S)n2C(C)c2ccccc2)c1C (stereo not drawn)	-1%	x	35µM*	i
Cc1ccc2scc(N3CCCCC3C)c(=O)c2c1 (stereo not drawn)	x	i	u	i
Cc1ccc(/C(N)=N/OC(=O)c2cccs2)cc1	-59%	i	u	i
O=C(COc1ccccc1Cl)Nc1ccc(N2CCCC2)cc1	4%	i	23%	i
CCc1nnc(NC(=O)c2ccc3ccccc3n2)s1	6%	i	32µM*	i
COc1cc(C2Nc3ccccc3-c3nnc(SCc4ccc(C)cc4)nc3O2)cc(OC)c1O (stereo not drawn)	x	i	19%	i
CC(C)[C@@H]1Cc2[nH][nH]c(=O)c2[C@H](c2ccc(F)cc2)O1	-9%	i	11µM*	i
CC(C)OCCCN1C(=O)c2[nH]nc(-c3ccccc3O)c2C1c1ccccc1F (stereo not drawn)	x	i	0%	i
COc1ccc(OC)c(NC(=O)CSc2ccc(-c3ccco3)nn2)c1	-7%	i	20µM*	i
CCCn1nc(NC(=O)C2CCCO2)c2cc3cc(C)ccc3nc21 (stereo not drawn)	-2%	i	35µM*	i
O=C(c1ccco1)N1CCN(/C=C2\Nc3ccccc3C(=O)N2c2ccc(F)cc2)CC1	0%	x	x	x
O=C(CS(=O)(=O)c1cccc2nsnc12)N1CCN(c2cccc(C(F)(F)F)c2)CC1	14%	i	20µM*	i
CCN(CC)S(=O)(=O)c1ccc2c(c1)nc(CN(C)C(=O)Nc1ccc(C)c(Cl)c1)n2C	x	i	2%	i
Cc1ccc(-c2csc3ncnc(N4CCN(C(=O)c5ccco5)CC4)c23)cc1	3%	x	u	i
Cc1cc(/C=N/NC(N)=S)c(C)n1-c1ccc(Br)cc1	-4%	i	u	i
COc1ccc(C2c3c(n(C)c4ccccc34)C(=O)N2CC(=O)Nc2ccccc2F)cc1 (stereo not drawn)	x	u	21%	u
COC(=O)c1cccc(NC(=O)c2ccc(OC)c(Cl)c2)c1	2%	i	11µM*	i
Cc1ccc(C)c(NC(=O)Cn2c(=O)n(Cc3ccc4c(c3)OCO4)c(=O)c3oc4ccccc4c32)c1	x	i	23%	i
SMILES	aSyn yeast inh	FUS suppressor	TDP43 rescue	Abeta rescue
C=C1CCC2C(C)(C)[C@@H](O)CC[C@@]2(C)[C@@H]1COc1ccc2ccc(=O)oc2c1 (stereo partly drawn)	18µM*	i	12%	i
CCOC(=O)C(C(=O)OCC)C(Nc1cccc(Br)c1)c1ccccc1 (stereo not drawn)	1%	i	13µM*	i
CCc1ccc(NS(=O)(=O)c2c(-c3ccccc3)csc2C(=O)OC)cc1	x	i	27%	i
COc1ccc(CCNC(=O)C2COc3ccccc3C2)cc1OC (stereo not drawn)	x	i	-6%	i
Cc1ccc(C(=O)N/C(=C/c2cn(-c3ccccc3)nc2-c2ccccc2)C(=O)O)cc1	-1%	i	10%	i
Cc1cccc2sc(NC(=O)C3CC3)nc12	-23%	i	11µM*	i
O=C(CSc1nc2ccccc2c2c1CCCC2)N1CCOCC1	u	i	10µM*	i
COc1ccc(NC(=O)Nc2ccccc2SC)c(OC)c1	0%	i	-11%	i
Cn1ccc2c(-c3cncc4ccccc34)cc3c(c21)C1CCC3C1 (stereo not drawn)	-20%	i	28µM*	i
CCOc1ccc(CCN2C(=S)N([C@@H](Cc3ccccc3)CN3CCCC3CN3C(=S)NC[C@@H]3Cc3ccccc3)C[C@@H]2Cc2ccc(O)cc2)cc1 (stereo partly drawn)	-27%	11µM*	-23%	i
COc1ccc(NC(=O)c2cccc(Oc3ccccc3)c2)cn1	10%	i	11µM*	i
O=C(O)c1ccc(Nc2ccc(F)c(F)c2)c([N+](=O)[O-])c1	6%	i	11µM*	i
COc1ccc(-c2nc(SCC(=O)NCc3nc4ccccc4n3C)n3[nH]c(=O)cc3n2)cc1	x	i	13%	i
CCOC(=O)c1ccc(NC(=O)C2Cc3ccccc3C(=O)O2)cc1 (stereo not drawn)	x	i	27%	i
Cc1cc(Nc2cccc(C(F)(F)F)c2)nc2ccc(NC(=O)Cc3ccc(Cl)cc3)cc12	x	i	14µM*	i
Cc1cccc(C)c1Cn1c(C)c(C(=O)NCc2ccc([N+](=O)[O-])cc2)sc1=O	9%	u	11µM*	i
OC(c1cccc(Cl)c1)c1nc(-c2cc3ccccc3o2)cs1 (stereo not drawn)	-44%	i	35µM*	i
CC(C)CN1CN2CCc3ccccc3C2CS1(=O)=O (stereo not drawn)	x	i	x	x
Cc1cccc(-n2ncc3c(NC(C)C)ncnc32)c1	-18%	i	11µM*	i
COc1ccc(-c2nc3c4ccccc4ccn3c2Cc2ccc(C)cc2)cc1OC	22%	i	10µM*	i
O=C(Nc1cc(Cl)ccc1-n1cncn1)c1ccc([N+](=O)[O-])o1	-28%	i	14µM*	i
COc1cc(N2C(=O)C=CC2=O)ccc1N1C(=O)C=CC1=O	15%	x	20µM*	i
COc1ccc(/C=C/C(=O)N2CCCc3ccccc32)cc1	-1%	x	20µM*	i
O=C(NCc1cccc(Cl)c1)c1ccc(-c2ccc(F)c(F)c2)c2ccoc12	8%	i	0%	i
Cc1nn(Cc2ccc(F)cc2)c2sc(C(=O)Nc3ccc(N4CCOCC4)cc3N3CCOCC3)cc12	10%	x	14µM*	i
CO[C@H]1CC[C@@]2(C)[C@@H](CC[C@@H]3[C@@H]2CC[C@@]2(C)[C@H]3C[C@H](C(=O)O)O[C@]23CCCO3)C1	22%	i	16µM*	i
Cc1ccccc1NC(=O)OCCCN1C(=O)CCC12CCC(C)CC2 (stereo not drawn)	x	i	x	x
COc1cccc(C(=O)N2CCC(c3nc4ccccc4s3)CC2)c1	x	i	0%	i
Cc1cccc(-c2nnc3n2N=C(c2ccccc2Br)CS3)c1	7%	i	20µM*	i
N#Cc1cccc(C(=O)C(=O)N2CCC(c3ccccc3)CC2)c1	3%	i	10%	i

From PubChem BioAssay
